IL-1B inflam inh – qHTS for Inhibitors of Inflammasome Signaling: IL-1-beta AlphaLISA Primary Screen. THP-1 LPS/ATP IL-1B secretion, AlphaLISA, 16 h; hits give low values. activity change, % at 57.5 µM. hit rate 4.7% among 360,000; in the data active = activity change below about -50%; inconclusive = mostly about -30% to -49%
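Secreted IL-1B measured by AlphaLISA bead assay after 16 h compound exposure of THP-1 cells; compounds (final up to 57.5 uM) added 1 h before LPS (250 ng/mL) and ATP (1.25 mM) stimulation; lower signal means less secretion.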
TDP1 cell noCPT – qHTS for Inhibitors of human tyrosyl-DNA phosphodiesterase 1 (TDP1): qHTS in cells in absence of CPT | DT40 Tdp1-/- hTDP1 cells, no CPT, ATP luminescence, 48 h | Potency, µM (top dose mostly 46.2 µM), most hits filed as inhibitors | hit rate 15% among 420,000; also: nearly all actives have a fitted effect of over 55% in size
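Growth of hTDP1-complemented DT40 Tdp1-knockout cells is measured by ATP luminescence after at least 48 hr compound exposure at 37 °C, with DMSO substituting for the 20 nM CPT used in the parallel screen.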
DT40 TDP1 CPT – qHTS for Inhibitors of human tyrosyl-DNA phosphodiesterase 1 (TDP1): qHTS in cells in presence of CPT; chicken DT40 Tdp1-/-;hTDP1 cells + 20 nM CPT, ATP luminescence, 48 h; Potency, µM (highest dose often 46.2 µM), actives largely listed as inhibitors; hit rate 12% among 420,000; AID 686979, 2013; also: nearly all actives have a fitted effect of over 55% in size
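Cell growth measured by CellTiter-Glo luminescence after a minimum 48 h, 37 C compound exposure with 20 nM CPT in Tdp1-knockout DT40 cells stably expressing hTDP1, seeded 400/well; qHTS titration format.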
HepG2 viability – qHTS for Inhibitors of TGF-b: Cytotox Counterscreen | hit rate 0.76% among 410,000 | Potency, µM (highest dose often 46.1 µM), usual class: cytotoxic | HepG2 CAGA-GFP viability, ATP luminescence, 18 h
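CellTiter-Glo luminescence gave cytotoxicity after 18 hours at 37 degrees C. The cells were HepG2 CAGA-GFP in 1% FBS DMEM, stimulated with 500 pg/mL TGF-beta after compound addition. %Activity was normalised to no-cell wells (complete cell-killing) and DMSO (no toxicity), and curves were fitted and classified.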
TDP1 block – qHTS Assay for Inhibitors of Tyrosyl-DNA Phosphodiesterase (TDP1). Tyrosyl-DNA phosphodiesterase 1 (Homo sapiens), Q9NUW8. recombinant TDP1, AlphaScreen DNA substrate cleavage. Potency, µM (titrated, usually from 130 µM), most hits filed as inhibitors. hit rate 0.28% among 350,000; also: nearly all actives have a fitted effect of over 40% in size
Target sequence (Q9NUW8 whole entry, looked up): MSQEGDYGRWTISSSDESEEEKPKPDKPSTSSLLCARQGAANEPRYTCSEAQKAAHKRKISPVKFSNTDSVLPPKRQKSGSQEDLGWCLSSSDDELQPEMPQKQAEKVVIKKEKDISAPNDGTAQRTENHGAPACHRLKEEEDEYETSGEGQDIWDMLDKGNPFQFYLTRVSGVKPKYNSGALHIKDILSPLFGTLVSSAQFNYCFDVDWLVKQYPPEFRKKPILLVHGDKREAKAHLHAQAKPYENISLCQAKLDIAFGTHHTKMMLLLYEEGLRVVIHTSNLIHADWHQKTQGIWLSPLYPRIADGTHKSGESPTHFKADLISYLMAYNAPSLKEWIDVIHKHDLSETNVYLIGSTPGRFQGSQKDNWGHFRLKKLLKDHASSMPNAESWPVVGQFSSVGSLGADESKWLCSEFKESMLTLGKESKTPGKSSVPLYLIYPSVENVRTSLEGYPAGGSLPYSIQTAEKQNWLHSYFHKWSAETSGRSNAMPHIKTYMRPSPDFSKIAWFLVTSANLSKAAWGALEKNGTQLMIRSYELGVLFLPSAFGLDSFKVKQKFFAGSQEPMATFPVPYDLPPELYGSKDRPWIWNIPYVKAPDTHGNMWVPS
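Enzyme-compound mixtures sat 15 min at room temperature, followed by a 5 min reaction with 15 nM final substrate and 10 min with AlphaScreen beads. Recombinant human Tdp1 was used at 1 nM final.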
TGFb SMAD3 inh – qHTS for Inhibitors of TGF-b. HepG2 CAGA-GFP TGF-b/SMAD3 reporter, GFP fluorescence, 18 h; TGF-beta stimulated, 500 pg/mL final. hit rate 1.2% among 410,000. Potency, µM (series often up to 46.1 µM), hits mostly inhibitors; also: nearly all actives have a fitted effect of over 65% in size
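Inhibition of TGF-beta-driven CAGA-GFP reporter expression in HEPG2 cells is measured by cellular GFP fluorescence after 18 h stimulation with 500 pg/mL recombinant TGF-beta in 1% FBS medium at 37 degrees C.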
Numbers stand for hits; i = inactive; ? = inconclusive; nt = no result given; [ ] = another dose, or the depositor's remark. Rows were chosen to be rich in hits. Some 18% of all compounds tested hit in one or more screens of this group. Unless noted, calls follow the shape of the dose curve; as a rule, active = well fitted curve in the direction sought with a large enough effect; inconclusive = small, poorly fitted or top-dose-only effect, or another doubt; inactive = no such curve, though single readings can be large; an effect the other way counts as inactive or inconclusive.

SMILES | IL-1B inflam inh | TDP1 cell noCPT | DT40 TDP1 CPT | HepG2 viability | TDP1 block | TGFb SMAD3 inh
Cn1ncc(N=Cc2ccccc2)c1C(=O)Nc1cccc(Cl)c1 | i | 18µM | ? | i | i | i
Cc1ccc(CN2CCNC(=O)C2CC(=O)N(C)C2CCOCC2)cc1 (stereo unspecified) | i | i | i | i | i | ?
CN1C(=O)N(C)C2=NNC=NC2(O)C1=O (stereo unspecified) | nt | i[9.04 µM] | i[9.04 µM] | nt | nt | nt
COc1ccc2[nH]c3c(=O)n(/N=C/[C@H]4C(C)C=C(C)CC4C)c(=O)[nH]c3c2c1 (stereo partly specified) | -58 | 16µM | 18µM | 7.1µM | i | 5µM
CCOc1ccc(N2C(N)=NC(N)=NC2(C)C)cc1 | i | 6.51µM | ? | i | i | i
C[C@H](C(=O)O)c1ccc2cc(O)ccc2c1 | nt | nt | nt | nt | i | nt
CN(C)c1cc(-c2ccc([N+](=O)[O-])cc2)oc(=O)c1Cl | i | i | i | i | i | i
CCCCCCn1c(-c2ccco2)nc2oc3cc(OC)ccc3c(=O)c2c1=O | i | 20.6µM | ? | i | i | i
Cn1c2ccccc2c2cc([N+](=O)[O-])ccc21 | i | i | i | i | nt | i
O=C(NCc1ccc2c(c1)OCO2)c1ccc(CS(=O)Cc2ccc(Cl)cc2)o1 (stereo unspecified) | -68.5 | i | i | i | i | i
COc1ccc(NC(=O)C2(C)Cc3c(-c4cccc(C(F)(F)F)c4)ccnc3O2)cn1 (stereo unspecified) | i | 2.91µM | 5.17µM | i | nt | i
COc1ccc(C2C(C(=O)Nc3ccc(C)cc3C)=C(C)Nc3nc4ccccc4n32)c(OC)c1 (stereo unspecified) | nt | ? | i | i | i | i
COc1ccc(N2CCN(C(=O)c3ccc(CNS(=O)(=O)c4cccc(OC)c4)cc3)CC2)cc1 | -84 | 23µM | 9.2µM | i | i | i
CCCn1c(SCC(=O)Nc2ccccc2-c2ccccc2)nnc1-c1ccoc1C | i | 10µM | 16µM | i | i | i
COc1ccc(CNc2ncnc3ccc(-c4c(C)noc4C)cc23)c(OC)c1 | nt | ? | i | nt | nt | nt
COc1ccc(Cl)cc1N(CC(=O)NC1CC2CCC1C2)S(=O)(=O)c1ccccc1 (stereo unspecified) | i | ? | 21µM | i | i | i
COc1ccc(C)cc1S(=O)(=O)NC(C)c1cnn(-c2ccccn2)c1C (stereo unspecified) | i | i | i | i | nt | i
Cc1ccc(C(=O)NCC(=O)NCCc2ccc(S(N)(=O)=O)cc2)s1 | i | i | i | i | i | i
O=C(NCCc1csc(-c2ccc(F)cc2)n1)c1ccc(Br)o1 | nt | ? | 23.1µM | i | i | i
COc1cc(OC)cc(C(=O)NCCc2csc(-c3ccc(C(F)(F)F)cc3)n2)c1 | nt | 18.4µM | ? | i | i | i
COc1ccc(CNC(=O)C2CCCN(C(=O)N3CCOc4ccccc43)C2)cc1 (stereo unspecified) | nt | ? | ? | i | i | ?
O=C(CCNC(=O)N1CC(=O)Nc2ccccc21)NCc1ccccc1Cl | i | 13µM | ? | i | nt | i
CN(C(=O)c1ccc(-c2nn(C)c(=O)c3ccccc23)cc1)c1ccccc1 | i | 16µM | ? | i | i | i
O=C(CCN1C(=O)C2C3C=CC(C3)C2C1=O)N1CCN(c2ccc([N+](=O)[O-])cc2)CC1 (stereo unspecified) | i | ? | ? | i | i | ?
CCOc1ccc(CNC(=O)c2ccc(-c3nc(CSc4ccc(C)cc4)c(C)o3)cc2)cc1 | nt | ? | ? | i | i | i
SMILES | IL-1B inflam inh | TDP1 cell noCPT | DT40 TDP1 CPT | HepG2 viability | TDP1 block | TGFb SMAD3 inh
CCCC(=O)N1CCC1(C)C(=O)Nc1ccc(-n2cccc2)cc1 (stereo unspecified) | i | ? | i | i | nt | i
CCOC(=O)[C@]12CCCC=C1N(Cc1cccc3ccccc13)C(=O)[C@H](CC(=O)NCc1cccc3ccccc13)C2 | i | ? | ? | nt | nt | nt
NC(c1ccccc1)c1csc(NC(=O)Nc2cccc(Cl)c2)n1 (stereo unspecified) | -104 | ? | ? | i | nt | ?
CCOc1ccc(/C=C2\C(=O)c3ccccc3OC2c2ccccc2)cc1 (stereo unspecified) | i | 18µM | ? | i | i | i
COc1cccc(NC(=O)C2(C)CCCN(C(C)C)C2)c1 (stereo unspecified) | i | i | i | i | nt | i
O=C(COc1ccc2c(-c3ccccc3)cc(=O)oc2c1)NCCCn1ccnc1 | i | ? | 18µM | i | nt | i
CCN1CCCC1CN(Cc1cc2cc(OC)ccc2[nH]c1=O)C(=O)NCc1ccccc1 (stereo unspecified) | i | i | ? | i | i | i
NCC[C@H](O)C(=O)N[C@H]1C[C@@H](N)[C@@H](O[C@H]2O[C@@H](CN)[C@@H](O)[C@@H](O)[C@@H]2O)[C@@H](O)[C@@H]1O[C@H]1O[C@@H](CO)[C@@H](O)[C@@H](N)[C@@H]1O | nt | nt | nt | nt | i[21 µM] | nt
CC(=O)Oc1ccc(C(=O)Nc2ccccc2C(=O)Nc2ccc(C(=O)O)cc2)cc1 | i | i | i | i | nt | i
CC[C@@]1([C@@H]2O[C@@H]([C@H]3O[C@@](O)(CO)[C@H](C)C[C@@H]3C)C[C@@H]2C)CC[C@H]([C@]2(C)CC[C@]3(C[C@H](O)[C@@H](C)[C@@H]([C@@H](C)[C@@H](OC)C(C)C(=O)O)O3)O2)O1 (stereo partly specified) | nt | nt | nt | nt | i | nt
CCCc1nc(SCc2cccnc2)c2c(=O)n(C)c(=O)n(C)c2n1 | i | 16µM | ? | i | i | i
COc1ccccc1NC(=O)c1c(N=Cc2cccc([N+](=O)[O-])c2)cnn1C | nt | i | i | i | i | i
CCCCCCCC/C=C\CCCCCCCC(=O)N[C@H](CO)Cc1ccc(O)cc1 | nt | nt | nt | nt | i | nt
COc1ccc2nc(C)cc(SCC(=O)NNC(=O)COc3ccccc3)c2c1 | i | ? | ? | i | i | i
O=C(C[C@@H]1C[C@@H]2c3cc(NS(=O)(=O)c4ccc(F)cc4)ccc3O[C@@H]2[C@@H](CO)O1)NC1CCCCC1 | i | 18.4µM | ? | i | nt | i
COc1ccccc1N(C)S(=O)(=O)c1ccc(C(=O)OCC(=O)N2CCCCCC2)cc1 | i | i | i | i | i | i
Cc1ccc(S(=O)(=O)NC2=NCN(C(C)C)CN2)cc1 | i | i | i | i | nt | i
COc1ccc(CCNC(=O)c2ccc3c(c2)N(Cc2cccc(C)c2)C(=O)c2ccccc2S3(=O)=O)cc1OC | nt | 12µM | 8.2µM | i | i | i
COc1cccc(-c2nc(CS(=O)CC(=O)N3CCN(c4cccc(C(F)(F)F)c4)CC3)c(C)o2)c1 (stereo unspecified) | nt | 13µM | 13µM | i | i | 16µM

Bioassay records: PubChem BioAssay, National Center for Advancing Translational Sciences (NCATS)
